The source made the active and inactive calls. Unless noted, the rule behind the calls is not given here.
How the values were obtained:
[1] = resazurin metabolic signal in HepG2 cells – cell-based, resazurin fluorescence, 24 h, PK04 Diversity Set, profiling panel (AID 1172); details: HepG2 viability, higher = more signal; note: test concentration not given here
[2] = budding yeast growth changes without added modifier – OD600, strain BY4716, 24 h, basal condition, primary screen (AID 1173); details: S. cerevisiae BY4716 growth, OD600, 24 h; higher = more signal, called active from +8 up or from −8 down
[3] = viability profiling in MM1S myeloma cells – cell-based, resazurin fluorescence, basal, 24 h, PK04 Diversity Set, profiling panel (AID 1174); details: higher = more signal, called active from +8 up or from −8 down;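 note: MM1S multiple myeloma cell line; test concentration not given here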
[4] = target: Dihydroorotate dehydrogenase (quinone), mitochondrial (Plasmodium falciparum (isolate 3D7)) (UniProt Q08210); test: inhibition of P. falciparum DHODH – biochemical, C-terminal His tag, absorbance 600 nm, primary screen (AID 1175); details: PfDHODH enzyme, DCIP absorbance 600 nm; higher = more signal, called active from +8 up or from −8 down;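 note: recombinant parasite enzyme with a five histidine tag at its C terminus; test concentration not given here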
[5] = inhibition of PAO1 biofilm formation – strain PAO1, LB-PBS medium, absorbance 600 nm, primary screen (AID 1176); note: test concentration not given here; details: P. aeruginosa PAO1 growth/biofilm, A600, 12 h; higher = more signal
[6] = growth modulation of vineyard yeast isolate – strain RM11-1a, OD600, basal, 24 h, primary screen (AID 1177);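 note: cultures grown under basal conditions with no added stressor; test concentration not given here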; details: S. cerevisiae RM11-1a growth, OD600, 24 h; higher = more signal, called active from +8 up or from −8 down
[7] = growth of efflux-deficient E. coli DRC39 – strain DRC39, OD650, 24 h, E. coli filamentation inducers, primary screen (AID 1178);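 note: growth measured as culture turbidity by optical density at 650 nm; test concentration not given here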; details: E. coli DRC39 acrAB, higher = more signal, called active from +8 up or from −8 down
[8] = growth of efflux-deficient E. coli DRC39 – strain DRC39, OD650, 48 h, E. coli filamentation inducers, primary screen (AID 1179);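 note: screen aims at cell division blockers that make cells filament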; details: E. coli DRC39 delta-acrAB growth, higher = more signal, called active from +8 up or from −8 down
[9] = viability profiling in RPMI8226 myeloma cells – cell-based, resazurin fluorescence, basal, 24 h, PK04 Diversity Set, profiling panel (AID 1180); details: higher = more signal;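 note: RPMI8826 multiple myeloma cell line at 5000 cells per well; test concentration not given here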
[10] = target: E3 ubiquitin-protein ligase XIAP (Homo sapiens) (UniProt P98170); test: small molecules binding XIAP protein – biophysical, small-molecule microarray, fluorescence 635 nm, primary screen (AID 1181); details: higher = more signal;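 note: score merges 667 nm emission and signal to noise over triplicate slides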
Sequence of E3 ubiquitin-protein ligase XIAP (Homo sapiens) (P98170 whole entry, looked up): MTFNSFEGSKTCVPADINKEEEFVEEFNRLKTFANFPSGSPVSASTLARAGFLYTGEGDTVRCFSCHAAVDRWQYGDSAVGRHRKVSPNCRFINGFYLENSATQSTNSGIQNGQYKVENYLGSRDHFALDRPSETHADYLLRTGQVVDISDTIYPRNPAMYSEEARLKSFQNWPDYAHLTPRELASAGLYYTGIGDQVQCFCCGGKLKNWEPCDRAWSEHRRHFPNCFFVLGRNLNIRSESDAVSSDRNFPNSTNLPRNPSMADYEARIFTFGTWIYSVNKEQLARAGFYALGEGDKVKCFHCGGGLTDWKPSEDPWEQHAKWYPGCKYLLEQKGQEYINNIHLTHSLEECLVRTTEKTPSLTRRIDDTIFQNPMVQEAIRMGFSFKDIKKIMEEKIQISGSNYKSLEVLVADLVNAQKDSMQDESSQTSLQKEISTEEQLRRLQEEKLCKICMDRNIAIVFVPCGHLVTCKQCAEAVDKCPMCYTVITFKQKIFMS

Sequence of Dihydroorotate dehydrogenase (quinone), mitochondrial (Plasmodium falciparum (isolate 3D7)) (Q08210 whole entry, looked up): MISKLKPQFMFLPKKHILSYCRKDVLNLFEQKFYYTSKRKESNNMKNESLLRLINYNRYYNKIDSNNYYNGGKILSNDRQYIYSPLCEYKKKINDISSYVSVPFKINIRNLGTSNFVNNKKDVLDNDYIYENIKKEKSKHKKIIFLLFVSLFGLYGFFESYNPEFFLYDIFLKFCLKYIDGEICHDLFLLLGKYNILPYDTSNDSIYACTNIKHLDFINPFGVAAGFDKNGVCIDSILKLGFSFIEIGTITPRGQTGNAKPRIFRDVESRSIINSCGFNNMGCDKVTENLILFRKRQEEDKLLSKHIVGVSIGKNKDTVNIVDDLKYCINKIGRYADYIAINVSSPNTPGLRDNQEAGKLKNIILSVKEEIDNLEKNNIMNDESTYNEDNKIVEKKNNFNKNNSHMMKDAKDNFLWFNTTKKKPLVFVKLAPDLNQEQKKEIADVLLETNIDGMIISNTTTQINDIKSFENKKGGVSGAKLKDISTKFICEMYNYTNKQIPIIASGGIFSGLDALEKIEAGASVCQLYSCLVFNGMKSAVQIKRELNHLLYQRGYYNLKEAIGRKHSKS

| SMILES | z-score [1] | z-score [2] | z-score [3] | composite z-score [4] | z-score [5] | z-score [6] | z-score [7] | z-score [8] | z-score [9] | composite z-score [10] |
| --- | --- | --- | --- | --- | --- | --- | --- | --- | --- | --- |
| Cc1ccc(S(=O)(=O)N[C@@H]2COC(=O)CC=C[C@@H](C)[C@H](NS(=O)(=O)c3ccc(C)cc3)COC(=O)[C@H](C)NC(=O)CC=C[C@H]2C)cc1 | -0.286 | -0.547 (inactive) | 0.341 (inactive) | 0.576 (inactive) | -0.143 (inactive) | -0.188 (inactive) | 0.983 (inactive) | 0.0462 (inactive) | -0.24 | -0.227 |
| CCN1C(=O)[C@H]2[C@H]3[C@H](O)[C@H](O)CC(=NNC(=O)OCc4ccccc4)[C@H]3CC[C@H]2C1=O | -0.0019 | -0.277 (inactive) | -0.193 (inactive) | -0.052 (inactive) | 0.814 (inactive) | -0.727 (inactive) | -0.47 (inactive) | -1.79 (inactive) | -0.163 | -0.102 |
| CC(C)[C@@H](OCc1ccccc1)[C@H](C)C=NO[C@H](C)c1cn([C@@H]2COC[C@H]2O)nn1 | -0.507 | -1.28 (inactive) | -0.648 (inactive) | -0.498 (inactive) | -0.0296 (inactive) | -0.0941 (inactive) | 0.462 (inactive) | 0.178 (inactive) | -0.64 | -0.173 |
| COc1ccc(OC[C@@H](CO)OC)cc1 | -0.279 | 0.0175 (inactive) | -0.143 (inactive) | -0.591 (inactive) | -0.364 (inactive) | -0.334 (inactive) | 0.293 (inactive) | 0.178 (inactive) | 0.421 | -0.0344 |
| CC(=O)OC[C@H]1O[C@H](C#CCCc2ccccc2)C=C[C@@H]1OC(C)=O | -0.403 | -1.17 (inactive) | -0.841 (inactive) | -0.419 (inactive) | -0.0691 (inactive) | 0.702 (inactive) | 0.551 (inactive) | -0.406 (inactive) | -0.0728 | -0.105 |
| COC(=O)[C@H](C)NC(=O)CCC1CC(OC(=O)NCc2cccc3ccccc23)CC2(CCCC(COC(=O)NCCC(C)C)O2)O1 (stereo not given in full) | 0.817 | -0.274 (inactive) | 0.505 (inactive) | -1.24 (inactive) | -0.0691 (inactive) | -0.186 (inactive) | 0.443 (inactive) | 0.594 (inactive) | 0.452 | -0.191 |
| O=C1C2=CC[C@H]3C(=O)N(c4ccc(F)cc4F)C(=O)[C@H]3[C@H]2[C@H](O)[C@@H]2O[C@H]12 | 0.0059 | -0.448 (inactive) | -0.874 (inactive) | -0.166 (inactive) | -0.307 (inactive) | -0.592 (inactive) | -0.401 (inactive) | -0.0889 (inactive) | -0.035 | 0.104 |
| CC(CCN1CCCCc2nc(C)c(C)cc21)=NO[C@@H](C)c1cc(-c2c(C)cc(C)cc2C)no1 | 1.18 | -6.11 (inactive) | 0.862 (inactive) | -0.525 (inactive) | -0.467 (inactive) | -0.62 (inactive) | 0.777 (inactive) | 0.935 (inactive) | 1.51 | 0.626 |
| CON=C(C)CCN1CCCc2nc(C)c(C)cc21 | -0.183 | -0.899 (inactive) | -0.136 (inactive) | -0.329 (inactive) | 0.0981 (inactive) | -0.1 (inactive) | 0.213 (inactive) | -1.7 (inactive) | -0.22 | 0.346 |
| CC(=O)OC[C@H]1O[C@H](CC=NOC[C@@H](O)COCc2ccco2)C=C[C@@H]1OC(C)=O | -0.13 | 0.0523 (inactive) | 0.166 (inactive) | -0.554 (inactive) | -1.26 (inactive) | 0.178 (inactive) | 0.574 (inactive) | 0.924 (inactive) | 0.396 | -0.306 |
| O=C(NN=C1C[C@@H](O)[C@@H](O)[C@@H]2[C@@H]3C(=O)N(Cc4ccccc4)C(=O)[C@@H]3CC[C@H]12)OCc1ccccc1 | 0.604 | -0.921 (inactive) | 1.14 (inactive) | -0.993 (inactive) | 0.471 (inactive) | -0.948 (inactive) | 0.59 (inactive) | -0.783 (inactive) | 0.9 | -0.21 |
| O=C1[C@H]2[C@H]3[C@H](O)[C@H](O)CC(=NOC[C@@H](O)COCc4ccco4)[C@@H]3CC[C@H]2C(=O)N1C1CCCCC1 | -0.31 | 0.446 (inactive) | -0.226 (inactive) | -0.308 (inactive) | 0.0457 (inactive) | 0.153 (inactive) | 0.326 (inactive) | 0.132 (inactive) | -0.415 | -0.28 |
| COC(=O)[C@H](C)NC(=O)CCC1CC(OC(=O)NCc2ccc3c(c2)OCO3)CC2(CCCC(COC(=O)NCCCN3CCCC3=O)O2)O1 (stereo not given in full) | 0.161 | 0.58 (inactive) | -0.0358 (inactive) | 0.184 (inactive) | 0.226 (inactive) | 1.04 (inactive) | 0.7 (inactive) | -0.028 (inactive) | 0.0805 | -0.245 |
| CC(C)=CCCC(C)=CCON=C1C[C@@H](O)[C@@H](O)[C@@H]2[C@@H]3C(=O)N(Cc4ccc5c(c4)OCO5)C(=O)[C@@H]3CC[C@H]12 | 0.659 | 0.522 (inactive) | -0.503 (inactive) | -0.108 (inactive) | 0.437 (inactive) | 1.01 (inactive) | 0.454 (inactive) | 0.0551 (inactive) | -0.402 | -0.144 |
| CC(C)(C)N1C(=O)[C@H]2[C@@H]3C(=CC[C@H]2C1=O)C(=O)[C@H]1O[C@H]1[C@H]3O | -4.22 | -4.73 (inactive) | -7.59 (inactive) | -2.71 (inactive) | -0.331 (inactive) | -3.03 (inactive) | -0.662 (inactive) | -0.613 (inactive) | -5.04 | -0.178 |
| C[C@@H]1C=CCC(=O)OC[C@H](C)C(=O)N[C@@H](Cc2ccccc2)C(=O)OC1 | -0.42 | -1.13 (inactive) | 0.489 (inactive) | -2.99 (inactive) | -0.355 (inactive) | -0.868 (inactive) | 0.0826 (inactive) | -0.0419 (inactive) | 0.394 | -0.0669 |
| CCOC(=O)[C@H](Cc1ccccc1)NC(=O)CCC1CC(OC(=O)NCc2ccc3c(c2)OCO3)CC2(CCCC(COC(=O)NCCOC)O2)O1 (stereo not given in full) | 0.0491 | -0.914 (inactive) | 0.808 (inactive) | -2.56 (inactive) | -0.871 (inactive) | 0.0059 (inactive) | -0.477 (inactive) | 0.525 (inactive) | -0.0023 | 0.0374 |
| COc1ccc(COC(=O)NN=C2C[C@@H](O)[C@@H](O)[C@@H]3[C@@H]4C(=O)N(Cc5ccccc5)C(=O)[C@@H]4CC[C@@H]23)cc1 | 1.13 | 0.18 (inactive) | 0.259 (inactive) | 0.207 (inactive) | 0.0335 (inactive) | 0.325 (inactive) | 0.918 (inactive) | 0.935 (inactive) | 1.12 | -0.102 |
| Cc1cc2c(nc1C)CCCCN2CC(O)CN1CCCc2nc(-c3ccc(Br)cc3)ccc21 (stereo not given) | -0.225 | -0.849 (inactive) | -1.51 (inactive) | 0.667 (inactive) | 0.38 (inactive) | 0.919 (inactive) | 0.608 (inactive) | 0.348 (inactive) | -1.48 | 0.131 |
| CCOC(=O)[C@H](Cc1ccccc1)NC(=O)CCC1CC(OC(=O)NCc2ccc3c(c2)OCO3)CC2(CCCC(COC(=O)NCCc3ccc(Cl)cc3)O2)O1 (stereo not given in full) | -0.202 | -0.65 (inactive) | 0.366 (inactive) | -1.47 (inactive) | 0.769 (inactive) | -1.72 (inactive) | -0.226 (inactive) | -0.756 (inactive) | -0.759 | -0.133 |
| CC1(C)O[C@H]2O[C@H]([C@H](O)CON=C3[C@H]4CCn5c(=O)n(-c6ccccc6)c(=O)n5[C@H]4[C@H](O)[C@@H]4O[C@H]34)[C@H](O)[C@H]2O1 | -0.294 | -0.139 (inactive) | 0.159 (inactive) | -0.327 (inactive) | 0.593 (inactive) | -0.894 (inactive) | 0.483 (inactive) | -0.516 (inactive) | 0.343 | -0.0767 |
| CCOC(=O)[C@H](Cc1ccccc1)NC(=O)CCC1CC(OC(=O)NCc2cccc3ccccc23)CC2(CCCC(COC(=O)NCCOc3ccccc3)O2)O1 (stereo not given in full) | -0.208 | -1.13 (inactive) | 1.41 (inactive) | -0.533 (inactive) | -0.0448 (inactive) | -1.17 (inactive) | 0.19 (inactive) | -1.67 (inactive) | 1.02 | -0.102 |
| CC(C)[C@@H](OCc1ccccc1)[C@H](C)CON=C1[C@H]2CCn3c(=O)n(-c4ccccc4)c(=O)n3[C@H]2[C@H](O)[C@@H]2O[C@H]12 | -0.486 | -1.96 (inactive) | -0.704 (inactive) | -1.78 (inactive) | -0.348 (inactive) | -0.402 (inactive) | 0.961 (inactive) | 0.876 (inactive) | -0.789 | -0.193 |
| CC(C)[C@H](NC(=O)OC(C)(C)C)[C@@H](O)CC(=O)C(C)(C)C | 0.365 | 0.289 (inactive) | -0.809 (inactive) | 0.525 (inactive) | 0.593 (inactive) | 0.942 (inactive) | 0.599 (inactive) | 0.311 (inactive) | -0.816 | -0.111 |
| CC(C)CON=C1C[C@@H](O)[C@@H](O)[C@@H]2[C@@H]3C(=O)N(C(C)(C)C)C(=O)[C@@H]3CC[C@@H]12 | -0.685 | -0.322 (inactive) | 0.4 (inactive) | -1.88 (inactive) | 0.295 (inactive) | -0.492 (inactive) | 0.796 (inactive) | -1.13 (inactive) | -0.463 | -0.277 |
